Measurements: PubChem BioAssay
For part of these data: Entries with a potency or affinity are not part of this list. Records with an inconclusive call do not appear. Some of the results follow. Active and inactive are the calls of the source.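 How the source made its calls, unless noted: active means falling signal with fitted half-maximal potency no higher than twice the top valid tested dose; inconclusive means poor fit quality, or flat fit spanning -70% to -30%; inactive means potency over limit, rising signal, or flat fit inside 30%.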

Key:
[1] = fungal growth arrest, C. neoformans – Alamar Blue, cherry-picks, dose response (AID 686998); conditions: Cryptococcus neoformans growth, 24 h; series mostly up to 35 µM
[2] = C. neoformans lysis by adenylate kinase leakage – AK release luminescence, cherry-picks, dose response (AID 687000;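 active means fitted dose curve reaches 40% lysis signal rise at or below the highest valid concentration tested for that sample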;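 further: luminescent detection of adenylate kinase leaking from lysed yeast; 0% = median neutral control signal and 100% = double that signal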); conditions: 4 h, 100% = twice the neutral-control signal; series mostly up to 15 µM
[3] = viability loss in HepG2 hepatoma cells – cell-based, cherry-picks, set 2, cytotoxicity control, dose response (AID 687002;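 active means a dose-response fit showing signal loss, with half-maximal concentration no higher than twice the top tested dose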); conditions: ATP luminescence (CellTiter-Glo), 48 h; series mostly up to 26 µM
[4] = viability loss in HeLa cells – cell-based, ATP luminescence, cherry-pick samples, cytotoxicity control, dose response (AID 687004;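 active means a fitted half-maximal concentration no higher than twice the top valid tested dose, with signal falling as cells die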;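 further: 0% = neutral control median and -100% = staurosporine 10 µM control median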); conditions: ATP luminescence (CellTiter-Glo), 48 h; series mostly up to 26 µM
[5] = Ring1 de-repression measured by qPCR – cell-based, mouse ESC, RT-qPCR, cherry-pick, esBAF inhibitor project, confirmation (AID 743176;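 active means Ring1 gene expression raised more than 2-fold over untreated cells in both replicates at either tested dose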;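 further: Ring1 transcript normalised to actin housekeeping signal by TaqMan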); conditions: mouse ESC E14, Ring1 mRNA RT-qPCR fold change, stronger effect = higher value
[6] = Fgf4 repression measured by qPCR – cell-based, mouse ESC, RT-qPCR, cherry-pick, esBAF inhibitor project, confirmation (AID 743177;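 active means Fgf4 expression under 0.8 fold of control in both repeat measurements at one or both tested doses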;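 further: Fgf4 transcript normalised to actin in duplex TaqMan qPCR; cells exposed to compound for 24 h before lysis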); conditions: mouse ESC E14, Fgf4 mRNA qPCR fold change, stronger effect = lower value
[7] = Bmi1 mRNA increase in mouse ESCs – cell-based, RT-qPCR, mouse ESC, single point, cherry-pick, confirmation (AID 743180;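 active means Bmi1 expression fold change above 6 at either tested concentration, seen in replicate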); conditions: mouse ESC E14, Bmi1 mRNA qPCR fold, stronger effect = higher value
[8] = viability loss in A549 cells – cell-based, plate reader, single point, cherry-pick, cytotoxicity control (AID 743188; call rule not given here); conditions: at 25 µM
[9] = viability loss in HepG2 cells – cell-based, plate reader, single point, cherry-pick, cytotoxicity control (AID 743189; in the data active means activity change below about -50%); conditions: at 25 µM, stronger effect = lower value
[10] = viability loss in HEK293 cells – cell-based, plate reader, single point, cherry-pick, cytotoxicity control (AID 743190; in the data active means activity change below about -38%, passing the limit was not always enough); conditions: at 25 µM
[11] = A549 cell cytotoxicity, dose response, cytotoxicity control, plate reader, cherry-pick, antagonist series (AID 743412; call rule not given here;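 further: 0% = neutral control wells and -100% = positive control wells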); conditions: series mostly up to 26 µM
[12] = toxicity toward HepG2 liver cells – cell-based, plate reader, cherry-pick, antagonist series, cytotoxicity control, dose response (AID 743416; call rule not given here;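 further: 0% = neutral control wells and -100% = positive control wells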); conditions: series mostly up to 26 µM
[13] = target: Melanocortin receptor 4 (Homo sapiens) (UniProt P32245); experiment: blockade of melanocortin 4 receptor signaling – cell-based, plate reader, cherry pick, counter-screen for LGR2 antagonist project, dose response (AID 743444; call rule not given here); conditions: MC4R-expressing cells, antagonist mode; series mostly up to 35 µM

O=C(C[C@H]1CC[C@H]2[C@@H](COC[C@H](O)CN2Cc2cccc(Cl)c2)O1)Nc1nccs1
outcome [1]: inactive
outcome [2]: inactive
outcome [3]: inactive
outcome [4]: inactive

C[C@@H]1CN([C@@H](C)CO)C(=O)c2cccc(NS(=O)(=O)c3ccc(F)cc3)c2O[C@H]1CN(C)S(=O)(=O)c1ccc(Cl)cc1
outcome [1]: inactive
outcome [2]: inactive
outcome [3]: inactive
outcome [4]: inactive

COc1ccc(C#Cc2cnc3c(c2)C(=O)N([C@@H](C)CO)C[C@H](C)[C@@H](CN(C)C(=O)CC2CC2)O3)cc1
outcome [1]: inactive
outcome [2]: inactive
outcome [3]: inactive
outcome [4]: inactive

C[C@@H]1CN([C@@H](C)CO)C(=O)CCCn2cc(nn2)CO[C@@H]1CN(C)Cc1ccc2c(c1)OCO2
outcome [1]: inactive
outcome [2]: inactive
outcome [3]: inactive
outcome [4]: inactive

C[C@H](NC(=O)C[C@@H]1C=C[C@H](NC(=O)CN2CCOCC2)[C@@H](CO)O1)c1ccccc1
outcome [1]: inactive
outcome [2]: inactive
outcome [3]: inactive
outcome [4]: inactive

COc1ccc(NC(=O)Nc2ccc3c(c2)C(=O)N([C@H](C)CO)C[C@H](C)[C@H](CN(C)C(=O)Cc2ccccc2)OCCCC[C@H](C)O3)cc1
outcome [1]: inactive
outcome [2]: inactive
outcome [3]: inactive
outcome [4]: inactive

CC(C)(C)NC(=O)CSc1ncnc2c1cnn2-c1ccccc1
outcome [1]: inactive
outcome [2]: inactive
outcome [3]: inactive
outcome [4]: inactive

CCC(=O)N(C)C[C@H]1Oc2cc(C#CC(C)(C)O)ccc2S(=O)(=O)N([C@H](C)CO)C[C@@H]1C
outcome [1]: inactive
outcome [2]: inactive
outcome [3]: inactive
outcome [4]: inactive

CCCC(=O)Nc1ccc2c(c1)OC[C@@H](C)N(Cc1cncnc1)C[C@@H](C)[C@@H](OC)CN(C)C2=O
outcome [1]: inactive
outcome [2]: inactive
outcome [3]: inactive
outcome [4]: inactive

CCC(C)(C(=O)NC1CCCCC1)N(C(=O)C1CCC(=O)N1)c1ccc(C)cc1 (centres undefined)
outcome [1]: inactive
outcome [2]: inactive
outcome [3]: inactive
outcome [4]: inactive

COCC(=O)N(C)C[C@@H]1Oc2ncc(C#CCC3CCCC3)cc2C(=O)N([C@H](C)CO)C[C@H]1C
outcome [1]: inactive
outcome [2]: inactive
outcome [3]: inactive
outcome [4]: inactive

COc1ccc(OC(C)C(=O)NC(C)c2ccccc2)cc1 (centres undefined)
outcome [1]: inactive
outcome [2]: inactive
outcome [3]: inactive
outcome [4]: inactive

O=C(C[C@@H]1CC[C@H]2[C@@H](COC[C@@H](O)CN2Cc2ccc(Cl)cc2)O1)NCc1cccc(F)c1
outcome [1]: inactive
outcome [2]: inactive
outcome [3]: inactive
outcome [4]: inactive

CCNC(=O)C[C@@H]1CC[C@H]2[C@@H](COC[C@@H](O)CN2S(=O)(=O)c2ccccc2F)O1
outcome [1]: inactive
outcome [2]: inactive
outcome [3]: inactive
outcome [4]: inactive

CC(C)NC(=O)N(C)C[C@@H]1OCCCC[C@H](C)Oc2ccc(NC(=O)Cc3ccccc3)cc2C(=O)N([C@H](C)CO)C[C@H]1C
outcome [1]: inactive
outcome [2]: inactive
outcome [3]: inactive
outcome [4]: inactive

O=C(C[C@H]1C[C@H]2c3cc(NC(=O)C4CCC4)ccc3O[C@H]2[C@@H](CO)O1)NCc1cccc(F)c1
outcome [1]: inactive
outcome [2]: inactive
outcome [3]: inactive
outcome [4]: inactive

Cc1ccc(S(=O)(=O)Nc2ccc3c(c2)C(=O)N([C@@H](C)CO)C[C@H](C)[C@H](CN(C)S(=O)(=O)c2ccc(Cl)cc2)OCCCC[C@@H](C)O3)cc1
outcome [1]: inactive
outcome [2]: inactive
outcome [3]: inactive
outcome [4]: inactive

COCCNC(=O)C[C@H]1CC[C@@H]2[C@H](COC[C@H](O)CN2S(=O)(=O)c2ccccc2C)O1
outcome [1]: inactive
outcome [2]: inactive
outcome [3]: inactive
outcome [4]: inactive

O=C(NC1CCCCC1)N[C@H]1C=C[C@@H](CC(=O)N2CCOCC2)O[C@H]1CO
outcome [1]: inactive
outcome [2]: inactive
outcome [3]: inactive
outcome [4]: inactive

Cc1noc(C)c1S(=O)(=O)Nc1ccc2c(c1)C(=O)N([C@@H](C)CO)C[C@H](C)[C@@H](CN(C)Cc1ccc3c(c1)OCO3)OCCCC[C@@H](C)O2
outcome [1]: inactive
outcome [2]: inactive
outcome [3]: inactive
outcome [4]: inactive

C[C@H]1CN([C@@H](C)CO)C(=O)Cc2cc(NS(=O)(=O)c3ccc(F)cc3)ccc2O[C@H]1CN(C)S(=O)(=O)c1ccc(F)cc1
outcome [1]: inactive
outcome [2]: inactive
outcome [3]: inactive
outcome [4]: inactive

O=C(c1cccc(F)c1)N1C[C@@H]2[C@H](c3ccccc31)[C@H](CO)N2Cc1cocn1
outcome [1]: inactive
outcome [2]: inactive
outcome [3]: inactive
outcome [4]: inactive

CNC(=O)C[C@@H]1CC[C@@H]2[C@H](COc3ccc(NC(=O)c4cc(C)on4)cc3C(=O)N2C)O1
outcome [1]: inactive
outcome [2]: inactive
outcome [3]: inactive
outcome [4]: inactive

Cc1noc(C)c1NC(=O)N(C)C[C@@H]1Oc2ccc(NS(=O)(=O)c3cn(C)cn3)cc2CC(=O)N([C@H](C)CO)C[C@H]1C
outcome [1]: inactive
outcome [2]: inactive
outcome [3]: inactive
outcome [4]: inactive

Cc1ccc(S(=O)(=O)Nc2ccc3c(c2)C(=O)N([C@H](C)CO)C[C@H](C)[C@@H](CN(C)Cc2ccccc2)O3)cc1
outcome [1]: inactive
outcome [2]: inactive
outcome [3]: inactive
outcome [4]: inactive

COc1cccc(S(=O)(=O)Nc2ccc3c(c2)[C@@H]2C[C@@H](CC(=O)NCc4cccc(F)c4)O[C@H](CO)[C@@H]2O3)c1
outcome [1]: inactive
outcome [2]: inactive
outcome [3]: inactive
outcome [4]: inactive

O=C(c1ccco1)N1N=C(c2cccs2)CC1c1ccccc1O (centres undefined)
outcome [1]: inactive
outcome [2]: inactive
outcome [3]: inactive
outcome [4]: inactive

CO[C@@H]1CN(C)C(=O)c2ccc(NC(=O)C3CC3)cc2OC[C@H](C)N(C(=O)c2ccncc2)C[C@H]1C
outcome [1]: inactive
outcome [2]: inactive
outcome [3]: inactive
outcome [4]: inactive

C[C@@H]1CN([C@H](C)CO)C(=O)c2c(c3ccccc3n2C)-c2ccccc2CO[C@H]1CN(C)S(=O)(=O)c1cccs1
outcome [1]: inactive
outcome [2]: inactive
outcome [3]: inactive
outcome [4]: inactive

C[C@@H]1CN([C@@H](C)CO)C(=O)c2cccc(NC(=O)C3CC3)c2O[C@@H]1CN(C)C
outcome [1]: inactive
outcome [2]: inactive
outcome [3]: inactive
outcome [4]: inactive

CN1CCN(C(=O)CN(c2ccc(I)cc2)S(=O)(=O)c2ccccc2)CC1
outcome [1]: inactive
outcome [2]: inactive
outcome [3]: inactive
outcome [4]: inactive

COCC(=O)N1C[C@H](C)[C@@H](OC)CN(C)C(=O)c2ccc(NS(C)(=O)=O)cc2OC[C@@H]1C
outcome [1]: inactive
outcome [2]: inactive
outcome [3]: inactive
outcome [4]: inactive

CN(C)C(=O)c1ccc(-c2ccc([C@H]3[C@H](CO)N4CCCCN(CCC(F)(F)F)C[C@@H]34)cc2)cc1
outcome [1]: inactive
outcome [2]: inactive
outcome [3]: inactive
outcome [4]: inactive

COc1ccc(NC(=O)Nc2ccc3c(c2)C(=O)N([C@H](C)CO)C[C@@H](C)[C@@H](CN(C)C(=O)CCC(F)(F)F)OCCCC[C@H](C)O3)cc1
outcome [1]: inactive
outcome [2]: inactive
outcome [3]: inactive
outcome [4]: inactive

CO[C@H]1CC[C@H]2CCOc3c(C#N)cccc3C(=O)N(C)C[C@@H](C)C(=O)N(C)C[C@H]1O2
outcome [1]: inactive
outcome [2]: inactive
outcome [3]: inactive
outcome [4]: inactive

C[C@@H](O)C#Cc1ccc([C@@H]2[C@H]3CN(CC4CC4)CCCCN3[C@H]2CO)cc1
outcome [1]: inactive
outcome [2]: inactive
outcome [3]: inactive
outcome [4]: inactive

COc1ccc(C2=Nc3ccccc3NC(=O)C2N(C(=O)c2cc3ccccc3[nH]2)c2ccccc2)cc1 (centres undefined)
fold change ([5]; Ring1 fold increase, at 7 µM): 1.31
fold change ([5]; at 33 µM): 0.913 (inactive)
Fgf4 expression fold change ([6]; Fgf4 expression, at 7 µM): 1.01
Fgf4 expression fold change ([6]; at 33 µM): 0.976 (inactive)
fold change ([7]; Bmi1 de-repression, at 7 µM): 1.36
fold change ([7]; at 33 µM): 1.54 (inactive)
cell viability change % (negative = cytotoxic) [8]: 6.45% (inactive)
activity change, negative = inhibition [9]: -23.1% (inactive)
activity change, negative = inhibition [10]: -16.6% (inactive)

C[C@@H]1CN([C@H](C)CO)C(=O)c2cc(NC(=O)Nc3cccc4ccccc34)ccc2O[C@@H]1CN(C)C(=O)Nc1ccccc1
outcome [11]: inactive
outcome [12]: inactive
outcome [13]: inactive

C[C@H]1CN([C@@H](C)CO)C(=O)c2cc(-c3ccc(F)cc3)cnc2O[C@@H]1CN(C)CC1CCCCC1
outcome [1]: inactive
outcome [3]: inactive
outcome [4]: inactive

COCCN1C(=S)N[C@@H](c2ccccc2)C(C(=O)OC)=C1C
outcome [1]: inactive
outcome [3]: inactive
outcome [4]: inactive

CO[C@@H]1CN(C)C(=O)c2cc(NS(=O)(=O)c3cccc(C)c3)ccc2OC[C@@H](C)NC[C@H]1C
outcome [1]: inactive
outcome [3]: inactive
outcome [4]: inactive

N#Cc1ccc(C23CC4(C2)[C@H](CN(Cc2ccc(C(F)(F)F)cc2)[C@@H]4c2ccccc2)C3c2ccc(C(F)(F)F)cc2)cc1 (some centres undefined)
outcome [1]: inactive
outcome [3]: inactive
outcome [4]: inactive

C[C@H](CO)N1C[C@H](C)[C@@H](CN(C)CC2CCOCC2)Oc2ncc(C#Cc3ccc(F)cc3)cc2C1=O
outcome [1]: inactive
outcome [3]: inactive
outcome [4]: inactive

C[C@@H]1CN([C@H](C)CO)S(=O)(=O)c2ccc(C#C[C@@H](C)O)cc2O[C@@H]1CN(C)Cc1ccncc1
outcome [1]: inactive
outcome [3]: inactive
outcome [4]: inactive

COc1cccc(NC(=O)N2C[C@H](O)COC[C@H]3O[C@@H](CC(=O)NCc4ccccc4F)CC[C@@H]32)c1
outcome [1]: inactive
outcome [3]: inactive
outcome [4]: inactive

CC(C)NC(=O)Nc1ccc2c(c1)C(=O)N([C@@H](C)CO)C[C@@H](C)[C@@H](CN(C)C(=O)NC(C)C)OCCCC[C@@H](C)O2
outcome [1]: inactive
outcome [3]: inactive
outcome [4]: inactive

CC(C)NC(=O)Nc1ccc2c(c1)C(=O)N([C@@H](C)CO)C[C@@H](C)[C@H](CN(C)C(=O)c1ccncc1)OCCCC[C@H](C)O2
outcome [1]: inactive
outcome [3]: inactive
outcome [4]: inactive

Cc1cccc(C)c1NC(=O)C1CCCN1C(=O)NCc1ccccc1 (centres undefined)
outcome [1]: inactive
outcome [3]: inactive
outcome [4]: inactive

CCCNC(C)C(=O)Nc1ccccc1C (centres undefined)
outcome [1]: inactive
outcome [3]: inactive
outcome [4]: inactive
